# Measurements: PubChem BioAssay AID2615 (Southern Research Specialized Biocontainment Screening …, 2010)
# Calls of active or inactive are those of the source. How the calls were made is not given here.
# Assay: antiviral efficacy and BSC cell toxicity – BSC cells, SV40 T antigen inhibitor project, confirmation (AID 2615)
# Details: BSC cells SV40 infection, CPE inhibition; viability, at 100 µM, stronger effect = lower value
smiles,measurement,value
COc1ccc(CC2NCCc3cc(OC)c(OC)cc32)cc1OC (configuration not stated),outcome,inactive
same,viability,201%
